IL1B secr inh: qHTS for Inhibitors of Inflammasome Signaling: IL-1-beta AlphaLISA Primary Screen; THP-1 LPS/ATP IL-1B secretion, AlphaLISA, 16 h; active compounds read low; activity change, % at 57.5 µM; actives 4.7% (n = 360,000); AID 743279, 2014; in the data active means activity change below about -50%; inconclusive means mostly about -30% to -49%
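THP-1 cells pretreated 1 hr with compounds (up to 57.5 uM final), then stimulated with LPS (250 ng/mL final) plus ATP (1.25 mM final); secreted IL-1B measured by AlphaLISA after 16 hr, decreased signal indicating inhibition.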
uPA surface inh: qHTS for Inhibitors of Cell Surface uPA Generation; cell surface uPA generation assay, qHTS; Potency, µM (doses to about 38.3 µM), without a hit: at the highest dose activity change, negative = inhibition, actives largely listed as inhibitors; actives 0.31% (n = 330,000); AID 540303, 2011; active means well fitted inhibition curve with a large enough effect; inconclusive means small, poorly fitted or top-dose-only effect; inactive means no such curve, though single readings can be large or run the other way; tested in mouse RAW 264.7 cells; further: potency means the concentration at half of the fitted maximal effect; nearly all actives have a fitted effect of over 55% in size
TDP1 cell CPT: qHTS for Inhibitors of human tyrosyl-DNA phosphodiesterase 1 (TDP1): qHTS in cells in presence of CPT; chicken DT40 Tdp1-/-;hTDP1 cells + 20 nM CPT, ATP luminescence, 48 h; Potency, µM (series often up to 46.2 µM), inactives show top-dose activity change, negative = growth inhibition, actives largely listed as inhibitors; actives 12% (n = 420,000); further: potency means the concentration at half of the fitted maximal effect; nearly all actives have a fitted effect of over 55% in size
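Chicken DT40 Tdp1-/- cells complemented with human TDP1, 400 cells/well, exposed to compounds plus 20 nM camptothecin for at least 48 h at 37 C; viability read as ATP content by CellTiter-Glo luminescence.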
HT1080 IDH1KD tx: qHTS for induction of synthetic lethality in tumor cells producing 2HG: qHTS for the HT-1080-IDH1KD cell line; HT-1080 IDH1 knockdown viability, ATP luminescence, 48 h; Potency, µM (highest dose often 46.1 µM), inactives show at the highest dose activity, negative = toxicity, most hits filed as cytotoxic; actives 2% (n = 360,000); AID 686971, 2013;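 further: potency means the concentration at half of the fitted maximal effect; 0% = DMSO wells and -100% = cell-free medium wells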
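Cytotoxicity counter-line: IDH1KD HT-1080, 48 h, CellTiter-Glo. Curves classed by r2, magnitude and activity.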
TDP1 cell noCPT: qHTS for Inhibitors of human tyrosyl-DNA phosphodiesterase 1 (TDP1): qHTS in cells in absence of CPT. DT40 Tdp1-/- hTDP1 cells, no CPT, ATP luminescence, 48 h. Potency, µM (top dose mostly 46.2 µM), for inactives: at the top dose activity change, negative = growth inhibition, hits mostly inhibitors. actives 15% (n = 420,000); further: potency means the concentration at half of the fitted maximal effect; nearly all actives have a fitted effect of over 55% in size
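No-CPT arm: Tdp1-/-;hTDP1 DT40 cells (400/well) plus compounds, incubated ≥48 hr at 37 °C. Readout CellTiter-Glo luminescence.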
HT1080NT lethal: qHTS for induction of synthetic lethality in tumor cells producing 2HG: qHTS for the HT-1080-NT fibrosarcoma cell line | HT-1080-NT fibrosarcoma viability, CellTiter-Glo ATP luminescence, 48 h | Potency, µM (highest dose often 46.1 µM), without a hit: top-dose activity, negative = less viability, actives largely listed as cytotoxic | actives 1.6% (n = 360,000);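 further: NT is the 2HG producing partner of a matched IDH1 knockdown line; potency means the concentration at half of the fitted maximal effect; 0% = DMSO-treated cells and -100% = media-only wells without cells; nearly all actives have a fitted effect of over 55% in size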
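Viability by CellTiter-Glo luminescence after 48 h compound exposure at 37C of HT-1080-NT cells (750/well, RPMI, 5% FBS). % activity scaled between DMSO wells and medium-only wells, then curve-fitted and categorized by curve class.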
The depositor's hits bear a star; [ ] = remark or other dose. An excerpt weighted towards active compounds, which were near 19% of everything screened. Unless noted, the call rests on the fitted dose curve; in most records, active means well fitted curve in the direction sought with a large enough effect; inconclusive means small, poorly fitted or top-dose-only effect, or another doubt; inactive means no such curve, though single readings can be large; an effect the other way counts as inactive or inconclusive. Unless noted, on the % scale 0 is the no-effect control and ±100 the full control effect.

Screening COc1ccccc1NC(=O)Nc1nc(C(N)Cc2ccc(Cl)cc2)cs1 (stereo not drawn) returned IL1B secr inh -12, TDP1 cell CPT 9.2µM*, HT1080 IDH1KD tx inconclusive, TDP1 cell noCPT 23µM* and HT1080NT lethal inconclusive.
Cc1csc(NC(=O)C(NC(=O)c2ccccc2F)C(C)C)n1 (stereo not drawn) was read as IL1B secr inh 1, uPA surface inh 2%, TDP1 cell CPT inconclusive, HT1080 IDH1KD tx -4%, TDP1 cell noCPT 21µM* and HT1080NT lethal -13%.
Screening COc1ccc(CC(N)c2csc(NC(=O)Nc3ccccc3-c3ccccc3)n2)cc1 (stereo not drawn) returned IL1B secr inh -58*, TDP1 cell CPT inconclusive, HT1080 IDH1KD tx -9%, TDP1 cell noCPT inconclusive and HT1080NT lethal 15µM*.
For CCCCCCCCCCCCCCCC(=O)OCC(COP(=O)(O)O)OC(=O)CCCCCCCCCCCCCCC (stereo not drawn) the results were TDP1 cell CPT 3%[4.12 µM] and TDP1 cell noCPT 0%[4.12 µM].
Screening Cc1cc2c(cc3c(=O)n(CC(=O)NCCCN4CC(C)CC(C)C4)ncn32)s1 (stereo not drawn) returned IL1B secr inh inconclusive, uPA surface inh 4%, TDP1 cell CPT 5%, HT1080 IDH1KD tx 21%, TDP1 cell noCPT 10% and HT1080NT lethal 8%.
`COc1ccc2oc(-c3cccc(NC(=O)c4cc([N+](=O)[O-])ccc4N4CCOCC4)c3)nc2c1` gave TDP1 cell CPT 13µM* and TDP1 cell noCPT inconclusive.
Screening Cc1ccc(C)c(C(O)c2ncc(-c3cccc(C(F)(F)F)c3)[nH]2)c1 (stereo not drawn) returned IL1B secr inh -54*, TDP1 cell CPT inconclusive, HT1080 IDH1KD tx inconclusive, TDP1 cell noCPT inconclusive and HT1080NT lethal -27%.
Screening O=C1CCCC2[C@@H]3CCC[N@+]4([O-])CCC[C@H](CN12)C34 (stereo partly drawn) returned TDP1 cell CPT 6%[9.04 µM] and TDP1 cell noCPT 1%[9.04 µM].
`Cc1ccc(-c2cc(C(=O)NCC3CCCO3)no2)cc1` (stereo not drawn) gave IL1B secr inh -4, uPA surface inh -28%, TDP1 cell CPT inconclusive, HT1080 IDH1KD tx -6%, TDP1 cell noCPT -9% and HT1080NT lethal -23%.
For Cc1c(C(=O)N(C)C)sc(NC(=O)c2cccc([N+](=O)[O-])c2)c1C#N the results were IL1B secr inh 13, uPA surface inh -1%, TDP1 cell CPT -18%, HT1080 IDH1KD tx 0%, TDP1 cell noCPT -27% and HT1080NT lethal 7%.
For COCCCNC(=O)CSc1nc2c(sc3ccccc32)c(=O)n1CCc1ccccc1 the results were TDP1 cell CPT -17% and TDP1 cell noCPT -20%.
For CCC(C(=O)Nc1cc(C(F)(F)F)ccc1Cl)n1nc(C)c2sc3ccccc3c2c1=O (stereo not drawn) the results were TDP1 cell CPT 23µM* and TDP1 cell noCPT 16µM*.
For COc1ccc(C(=O)N2CCC(C)(C(=O)NS(=O)(=O)C3CC3)C2)c(OC)c1 (stereo not drawn) the results were IL1B secr inh 20, TDP1 cell CPT -10%, HT1080 IDH1KD tx 7%, TDP1 cell noCPT -1% and HT1080NT lethal 23%.
`C/C(=N\NC(N)=O)c1cccc(Cl)c1` gave IL1B secr inh -7, uPA surface inh 3%, TDP1 cell CPT inconclusive, HT1080 IDH1KD tx -2%, TDP1 cell noCPT -21% and HT1080NT lethal 0%.
COc1ccc(C(=O)NC(=S)Nc2ccccc2F)cc1 was read as IL1B secr inh 0, uPA surface inh 1%, TDP1 cell CPT 3%, HT1080 IDH1KD tx -2%, TDP1 cell noCPT 8% and HT1080NT lethal 0%.
Screening O=C(C[n+]1cc(-c2ccc(F)cc2)n2c1CCC2)OCc1ccccc1 returned IL1B secr inh 22, uPA surface inh 5%, TDP1 cell CPT -10%, HT1080 IDH1KD tx 2%, TDP1 cell noCPT 0% and HT1080NT lethal 2%.
For COc1cccc(NC(=O)C(=O)NCC(c2cccnc2)N2CCN(c3ccccc3)CC2)c1 (stereo not drawn) the results were TDP1 cell CPT inconclusive and TDP1 cell noCPT 18µM*.
For O=S1(=O)C=C(SCCN2CCCCC2)c2ccccc21 the results were IL1B secr inh inconclusive, uPA surface inh -12%, TDP1 cell CPT 1%, HT1080 IDH1KD tx 15%, TDP1 cell noCPT -23% and HT1080NT lethal 11%.
Screening COc1ccccc1C(=O)Nc1ccc(NC(=O)c2ccco2)cn1 returned IL1B secr inh inconclusive, uPA surface inh -2%, TDP1 cell CPT inconclusive, HT1080 IDH1KD tx 3%, TDP1 cell noCPT 21µM* and HT1080NT lethal 18%.
CC(=O)N1CCOc2ccc(S(=O)(=O)N3CCC(C(=O)NCc4ccc(Cl)cc4)CC3)cc21 was read as IL1B secr inh 0, TDP1 cell CPT inconclusive, HT1080 IDH1KD tx 5%, TDP1 cell noCPT inconclusive and HT1080NT lethal 11%.
For COc1ccccc1-c1nnc(SCC(=O)Nc2ccc(S(N)(=O)=O)cc2)n1C the results were IL1B secr inh 8, TDP1 cell CPT -8%, HT1080 IDH1KD tx -2%, TDP1 cell noCPT 0% and HT1080NT lethal 14%.
`NC(=O)c1ccsc1NC(=O)c1cccs1` gave IL1B secr inh -9, uPA surface inh -18%, TDP1 cell CPT 3%, HT1080 IDH1KD tx -15%, TDP1 cell noCPT -2% and HT1080NT lethal -17%.
For NS(=O)(=O)c1cccc(NC(=O)CSc2n[nH]c(-c3ccccc3Br)n2)c1 the results were IL1B secr inh 5, uPA surface inh -21%, TDP1 cell CPT -24%, HT1080 IDH1KD tx -3%, TDP1 cell noCPT -10% and HT1080NT lethal -2%.

Screens as filed in PubChem.
